The list is not random: actives were taken first. Their share in the collection is about 18%.
CtBP-E1A blk = CtBP/E1A binding inhibition; AlphaScreen GST-E1A/His-CtBP binding, 1536-well; active compounds read low; activity change, % (no concentration beside the values); hit rate 0.49% among 340,000; in the data active means activity change below about -65%; inconclusive means mostly about -30% to -63%
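Protein mix (5X: 125 nM each GST-E1A, His-CtBP) was incubated with pinned compound 2 h at 37 deg C in dark, in 50 mM Tris pH 8.0 buffer with 300 mM NaCl. Glutathione donor and nickel acceptor beads followed; AlphaScreen signal read after 1 h.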
Six1-Eya2 blk = blocks human Six1 binding to Eya2 | activity change, % (test concentration not listed) | AlphaScreen GST-Six1/His-Eya2 binding, biochemical; active compounds read low | hit rate 0.56% among 360,000 | Q15475+O00167; in the data active means activity change below about -65%; inconclusive means mostly about -30% to -63%
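AlphaScreen with GST-Six1 and His-Eya2 (5X mix: 250 nM and 500 nM), glutathione donor and nickel acceptor beads; buffer 50 mM Tris pH 8.0, 300 mM NaCl, 1 mM TCEP; 1 h at 37 C in the dark.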
IL-1B inflam inh = inflammasome signaling inhibition, IL-1 beta readout | activity change, % at 57.5 µM | THP-1 LPS/ATP IL-1B secretion, AlphaLISA, 16 h; active compounds read low | hit rate 4.7% among 360,000 | AID 743279; in the data active means activity change below about -50%; inconclusive means mostly about -30% to -49%
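Secreted IL-1B measured by AlphaLISA bead assay after 16 h compound exposure of THP-1 cells; compounds (final up to 57.5 uM) added 1 h before LPS (250 ng/mL) and ATP (1.25 mM) stimulation; lower signal means less secretion.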
TDP1 cell noCPT = qHTS for Inhibitors of human tyrosyl-DNA phosphodiesterase 1 (TDP1): qHTS in cells in absence of CPT | AID 686978, 2013 | Potency, µM (doses to about 46.2 µM), most hits filed as inhibitors | DT40 Tdp1-/- hTDP1 cells, no CPT, ATP luminescence, 48 h | hit rate 15% among 420,000; further: nearly all actives have a fitted effect of over 55% in size
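Camptothecin absent (DMSO only). Human TDP1-complemented DT40 knockout cells, 400 cells/well, 37 °C for minimum 48 hr; ATP measured via CellTiter-Glo, 30 min dark incubation, luminescence.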
TDP1 inh = blocks human tyrosyl-DNA phosphodiesterase 1; Potency, µM (highest dose often 130 µM), usual class: inhibitors; recombinant TDP1, AlphaScreen DNA substrate cleavage; hit rate 0.28% among 350,000; further: nearly all actives have a fitted effect of over 40% in size
Target sequence (Q9NUW8 whole entry, looked up): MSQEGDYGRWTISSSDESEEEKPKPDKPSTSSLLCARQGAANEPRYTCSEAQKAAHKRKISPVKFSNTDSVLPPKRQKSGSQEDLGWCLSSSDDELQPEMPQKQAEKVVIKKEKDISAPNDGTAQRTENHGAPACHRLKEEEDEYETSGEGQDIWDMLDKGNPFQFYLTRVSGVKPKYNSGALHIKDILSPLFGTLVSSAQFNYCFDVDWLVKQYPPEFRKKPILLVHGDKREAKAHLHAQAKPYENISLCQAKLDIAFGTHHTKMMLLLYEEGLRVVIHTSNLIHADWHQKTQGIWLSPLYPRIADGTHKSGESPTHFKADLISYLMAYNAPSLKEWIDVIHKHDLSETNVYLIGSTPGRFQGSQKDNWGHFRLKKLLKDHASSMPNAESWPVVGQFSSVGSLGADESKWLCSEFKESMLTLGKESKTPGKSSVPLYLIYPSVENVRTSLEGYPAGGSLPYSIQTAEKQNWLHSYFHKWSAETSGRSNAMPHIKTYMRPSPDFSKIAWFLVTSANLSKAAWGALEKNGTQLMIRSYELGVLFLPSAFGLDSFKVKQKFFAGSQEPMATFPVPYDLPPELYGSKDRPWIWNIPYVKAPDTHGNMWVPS
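Signal: AlphaScreen proximity between streptavidin donor and anti-FITC acceptor beads on intact substrate. Reaction: Tdp1 1 nM, substrate 15 nM final, 5 min RT after 15 min compound preincubation.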
TDP1 cell CPT = growth inhibition of DT40 Tdp1-/-;hTDP1 cells with camptothecin (screen for TDP1 inhibitors); AID 686979; Potency, µM (series often up to 46.2 µM), hits mostly inhibitors; chicken DT40 Tdp1-/-;hTDP1 cells + 20 nM CPT, ATP luminescence, 48 h; hit rate 12% among 420,000; further: nearly all actives have a fitted effect of over 55% in size
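Cell growth measured by CellTiter-Glo luminescence after a minimum 48 h, 37 C compound exposure with 20 nM CPT in Tdp1-knockout DT40 cells stably expressing hTDP1, seeded 400/well; qHTS titration format.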
Numbers stand for hits; . = inactive; ? = inconclusive; / = not tested or not shown. Unless noted, the call rests on the fitted dose curve; in most records, active means well fitted curve in the direction sought with a large enough effect; inconclusive means small, poorly fitted or top-dose-only effect, or another doubt; inactive means no such curve, though single readings can be large; an effect the other way counts as inactive or inconclusive.

SMILES	CtBP-E1A blk	Six1-Eya2 blk	IL-1B inflam inh	TDP1 cell noCPT	TDP1 inh	TDP1 cell CPT
Cc1ccccc1C(=O)Nc1nnc(-c2cccnc2)o1	.	.	.	.	.	.
COc1cc(CCNC(=O)c2ccc3c(c2)c(C)c(C)n3Cc2cccc(C)c2)cc(OC)c1OC	/	/	/	5.2µM	.	7.3µM
COc1ccc(/C=N/NC(=O)c2nnn(-c3nonc3N)c2C)cc1OC	.	.	.	.	/	?
CCOc1ccc(CCNC(=O)CCOc2cc(C)ccc2C)cc1OCC	.	.	.	18µM	.	?
O=C(Nc1nc2ccc(Cl)cc2s1)c1ccco1	.	.	.	?	.	.
CC(=O)NC12CC3CC(C1)CC(C(=O)N1CCN(S(=O)(=O)c4cccc(C(F)(F)F)c4)CC1)(C3)C2	.	.	.	?	/	7.3µM
Cc1cc(=O)oc2ccc(OCC(=O)N3CCC(C)CC3)cc12	.	.	.	26µM	.	?
Cc1nc(C)c(-c2csc(Nc3ccccn3)n2)s1	.	.	.	?	.	.
Cc1ccc(C(OCC(O)CNCc2ccc(F)cc2)c2ccccc2)cc1 (stereo unspecified)	/	.	-98	16µM	/	15µM
COc1ccccc1N1CCN(c2ccc(=O)n(CC(=O)Nc3cc(F)ccc3C)n2)CC1	/	/	/	23.1µM	.	14.6µM
c1ccc2c(c1)nnn2CNc1nccs1	.	.	.	.	.	9.2µM
CCCS(=O)(=O)NC(=O)C1(C)CCN1C(=O)Cc1ccc(-c2ccccc2)cc1 (stereo unspecified)	.	.	.	.	/	.
CCCCN(CCCC)/C(N)=N/c1nc(C)cc(C)n1	.	.	.	?	.	23.1µM
COc1ccc(NS(=O)(=O)c2ccc(N/N=C(\C)c3ccncc3)c([N+](=O)[O-])c2)cc1	.	.	.	7.3µM	.	12µM
COc1cccc(/C=C/C(=O)OCC(=O)N2c3ccccc3CC2C)c1OC (stereo unspecified)	.	.	.	.	.	.
Cc1nc(-c2cccc(NC(=O)C3CCCCC3)c2)cs1	/	.	.	.	.	?
COC(=O)c1c(C)[nH]c(C(=O)CN2C(=O)C3CC=CCC3C2=O)c1C (stereo unspecified)	.	.	.	?	.	?
CC1CCN(C(=O)CC(NC(N)=O)c2ccccc2Cl)CC1 (stereo unspecified)	.	.	.	.	.	.
CCOc1ccc(NC(=S)Nc2ccc3nsnc3c2)cc1	?	.	.	8.2µM	.	5.8µM
COc1cccc(NC(=O)CSc2nc3c(sc4ccccc43)c(=O)n2CCN(C)C)c1	.	.	-108	?	.	15µM
CCc1ccc(NC(=O)CSc2nc3ccccc3nc2N2CCCCC2)cc1	.	.	.	10.3µM	/	?
CC(C)Cn1c(N)c(C(=O)COC(=O)c2cc(C3CC3)nc3ccccc23)c(=O)n(C)c1=O	.	.	.	20.6µM	.	?
CCC(CC)C(=O)Nc1cccc(-c2ccc3nncn3n2)c1	/	.	.	.	.	.
COCCN=c1scc(-c2ccco2)n1/N=C/c1ccc(O)c(O)c1O	-79	-84	.	?	.	?
COc1ccc(C2c3ccc(O)cc3Oc3ncn4nc(-c5cccnc5)nc4c32)cc1OC (stereo unspecified)	.	.	.	11.6µM	.	?
SMILES	CtBP-E1A blk	Six1-Eya2 blk	IL-1B inflam inh	TDP1 cell noCPT	TDP1 inh	TDP1 cell CPT
Cc1cc([N+](=O)[O-])nn1CC(=O)c1ccccc1	.	.	.	.	.	.
COc1cc(CCCN2C(=S)NC[C@H]2Cc2ccc(O)cc2)cc(OC)c1OC	.	.	.	15µM	.	?
COc1cc2c(cc1OC)C(C)N(C(=O)c1c(-c3ccccc3)noc1C)CC2 (stereo unspecified)	/	.	.	13µM	/	18µM
COc1ccc(-c2nn(C)c3sc(C(=O)N4CCN(c5ccccc5F)CC4)cc23)cc1OC	/	/	/	?	.	?
Cc1ccsc1CN(C)C(=O)C1CCC(=O)N(CCc2cccc(F)c2)C1 (stereo unspecified)	.	.	.	.	.	.
CC(C)c1ccc(/C=c2\sc3nc(-c4ccncc4)nn3c2=O)cc1	.	.	.	11.6µM	.	?
COc1ccc(CNC(=O)CSc2cc(=O)n(C)c3ccccc23)cc1	.	.	.	16.4µM	.	?
COc1ccc(S(=O)(=O)N2CCOC2CNC(=O)C(=O)NCCc2ccc(OC)c(OC)c2)cc1C (stereo unspecified)	.	.	.	16.4µM	.	?
Cc1ccc(-c2nnc(SCc3ccc(C#N)cc3)n2Cc2ccco2)cc1	.	.	.	?	.	26µM
COCCNc1nc(-c2ccccc2C(F)(F)F)nc2ccccc12	/	/	/	.	/	.
O=C(CCCOc1ccc(Cl)cc1Cl)N/N=C/c1ccccc1	.	.	.	?	.	?
CCCCn1nnnc1C1(C)CCC(=O)N1c1ccc(N2CCOCC2)cc1 (stereo unspecified)	.	.	.	.	/	.
CN(C)c1nc(N)c([N+](=O)[O-])c(NCC2CCCO2)n1 (stereo unspecified)	.	.	/	.	/	.
CCc1ccc(/C=C/c2c([N+](=O)[O-])c(=O)n(C)c(=O)n2C)cc1	?	.	-98	?	/	?
O=C(CCc1ccccc1)NC1C2CC3CC(C2)CC1C3 (stereo unspecified)	.	.	.	?	/	.
COCCCNc1ncnc2c1cnn2-c1ccc(F)cc1	/	/	/	5.8µM	.	5.17µM
O=C(CSc1n[nH]c(=O)n1C1CC1)N1N=C(c2ccc(Cl)cc2)CC1c1ccco1 (stereo unspecified)	.	.	?	?	.	?
COc1ccccc1NC(=O)c1nn(C)c2c1CS(=O)(=O)c1ccccc1-2	/	/	/	.	.	.
Cc1ccc2nc3c(cc(C(=O)NCCN4CCOCC4)c(=N)n3CCCN3CCOCC3)c(=O)n2c1	.	.	.	.	/	.
COC(=O)c1c(NC(=O)CSc2ncnc3ccccc23)sc(C)c1C	.	.	.	23.1µM	/	18.4µM
Cc1ccc2cccnc2c1NC(=S)NC(=O)c1ccccc1	.	.	.	.	.	?
Cc1ccccc1-c1nc(S(=O)(=O)c2ccc(Br)cc2)c(NCc2cccnc2)o1	.	.	?	.	.	.
